Only some compounds are listed: those with a hit (about 1% of all), similar ones and a draw of the others.
BioA inh = M. tuberculosis BioA enzyme inhibitors, primary screen, biochemical, plate reader, single point, HTS; purified M. tuberculosis BioA enzyme; inhibition, % at 9.99 µM; 360,000 compounds, 0.096% hits; AID 602481, 2012; in the data active means inhibition above about 40%; inconclusive means no clear call, values can overlap the other calls
Mtb hypoxia rep = PubChem AID 1159583; M. tuberculosis hypoxia-regulated fluorescent reporter, fluorescence; fluorescence inhibition, % (test concentration not listed); 300,000 compounds, 0.1% hits; in the data active means fluorescence inhibition mostly above about 23%, no sharp cut-off; inactive means mostly below about 17%
SSB-PriA inh = inhibitors of Klebsiella pneumoniae PriA binding to SSB C-terminal tail, primary screen, biochemical, AlphaScreen; PriA–SSB C-terminal tail interaction (Klebsiella pneumoniae); AlphaScreen SSBct-PriA binding, biotinylated peptide; inhibition, % at 33 µM; 430,000 compounds, 0.6% hits; in the data active means inhibition mostly above about 37%, no sharp cut-off; inactive means mostly below about 20%;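 further: plate controls were negative control peptide for no effect and reference peptide for full effect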
FadD28 FP inh = inhibitors of FadD28 bisubstrate probe binding, primary screen, biochemical, fluorescence polarization, single point; Mycobacterium tuberculosis FadD28 fatty-acid-AMP ligase; inhibition, % at 12.5 µM; 360,000 compounds, 0.22% hits; in the data active means inhibition above about 8.5%, passing the limit was not always enough; inconclusive means no clear call, values can overlap the other calls
TcdB inh = TcdB glycohydrolase inhibitors, primary screen, biochemical, single point, plate reader. Toxin B (Clostridioides difficile), P18177. TcdB glycohydrolase enzymatic assay. inhibition, % at 9.99 µM. 350,000 compounds, 0.24% hits; in the data active means inhibition above about 10%
PrP UTR inh = inhibition of PrP 5' UTR reporter expression; cell-based PrP 5' UTR mRNA reporter, plate reader; inhibition, % (no concentration beside the values); 340,000 compounds, 0.35% hits; in the data active means inhibition above about 52%; further: 0 = median of the neutral control wells
PrP 5UTR single = prion 5' UTR mRNA inhibition, cherry-pick retest; cell-based prion protein 5' UTR reporter, plate reader; shares compounds with PrP UTR inh; 1,100 compounds, 48% hits; inhibition, % at 2.5 µM; in the data active means inhibition above about 54%; inconclusive means no clear call, values can overlap the other calls
* = called active by the depositor; ! = a repeat was not active.

`COc1ccc(OC)c(S(=O)(=O)N2Cc3ccccc3CC2C(=O)Nc2nccs2)c1` (stereo unspecified) gave BioA inh -2, SSB-PriA inh -5, FadD28 FP inh -2, PrP UTR inh 69* and PrP 5UTR single -33.
Screening CC(C)(C)c1ccc(/C=N/Nc2cccc(C(=O)O)c2)cc1 returned FadD28 FP inh 2, TcdB inh -3, PrP UTR inh 60* and PrP 5UTR single 54*.
`CN(C)C=Nc1nc2ccccc2nc1N1CCCC1` gave Mtb hypoxia rep 8, SSB-PriA inh -3, FadD28 FP inh 1, TcdB inh 1, PrP UTR inh 54* and PrP 5UTR single -3.
Screening O=C1ON=C(c2ccccc2[N+](=O)[O-])/C1=C/c1cccc([N+](=O)[O-])c1O returned BioA inh -1, Mtb hypoxia rep -2, SSB-PriA inh -4, FadD28 FP inh -2, TcdB inh 0, PrP UTR inh 90* and PrP 5UTR single 2.
`NCCCS(=O)(=O)O` gave BioA inh -2, Mtb hypoxia rep 6, SSB-PriA inh -8, FadD28 FP inh 0, TcdB inh 1, PrP UTR inh 74*! and PrP 5UTR single -7.
Screening O=C(CSc1nnc(CN2CCOCC2)n1-c1ccc(Cl)cc1)Nc1ccc2c(c1)OCO2 returned BioA inh 7, Mtb hypoxia rep 2, SSB-PriA inh -5, FadD28 FP inh -2 and PrP UTR inh -1.
O=C(NC(=O)c1ccccc1)Nc1ccccn1 was read as BioA inh -1, SSB-PriA inh -10, FadD28 FP inh -1, TcdB inh 1, PrP UTR inh 75* and PrP 5UTR single 76*.
Cc1ccn2c(C=NOCc3cccc(F)c3)c(-c3ccc(Cl)cc3)nc2c1 was read as SSB-PriA inh -8.
For COc1ccc(C2CC(=O)Oc3cc4c(cc32)OCO4)cc1 (stereo unspecified) the results were BioA inh 2, Mtb hypoxia rep 0, SSB-PriA inh -7, FadD28 FP inh -1, TcdB inh 1, PrP UTR inh 53* and PrP 5UTR single -7.
`COc1cccc2c1C(=O)c1c(O)c3c(c(O)c1C2=O)C[C@@](O)(C(=O)CO)C[C@@H]3O[C@H]1C[C@H](N)[C@H](O)[C@H](C)O1` gave BioA inh -42, SSB-PriA inh 33, FadD28 FP inh 63*, TcdB inh -14, PrP UTR inh 89* and PrP 5UTR single 92*.
For CCN1CCN(Cc2ccc(NC(=O)c3cc(NC(=O)C4=NN(c5ccccc5)C(=O)C4)cc(OC)c3)cc2C(F)(F)F)CC1 the results were BioA inh -4, Mtb hypoxia rep -5, SSB-PriA inh 3, FadD28 FP inh -3, TcdB inh 0 and PrP UTR inh -28.
Screening Cc1ccc(CN2CCC(C(=O)Nc3cccc(-c4cccc(F)c4)c3)CC2)o1 returned BioA inh 1, Mtb hypoxia rep 3, SSB-PriA inh 4, FadD28 FP inh -3, TcdB inh 1 and PrP UTR inh -1.
O=C(NC(=S)N1CCOCC1)C12CC3CCC(CC(C3)C1)C2 was read as Mtb hypoxia rep 10, SSB-PriA inh -9, FadD28 FP inh -4 and PrP UTR inh -24.
N/C(=N\OC(=O)c1ccc(Cl)cc1Cl)c1ccccn1 was read as BioA inh 0, Mtb hypoxia rep 12, FadD28 FP inh -1, PrP UTR inh 79* and PrP 5UTR single 55*.
For COc1ccc(CN(C)CC(=O)Nc2ccccc2C(F)(F)F)cc1 the results were Mtb hypoxia rep -2, SSB-PriA inh -31, FadD28 FP inh -2, TcdB inh 1, PrP UTR inh 81* and PrP 5UTR single -19.
Cc1nn(-c2ccccc2)c(C)c1/C=N/NC(=O)c1cc(-c2ccccc2)n[nH]1 was read as FadD28 FP inh -1, PrP UTR inh 66* and PrP 5UTR single 80*.
Cc1ccc(-c2cc3onc(-c4ccccc4)c3c(=O)n2C)cc1 was read as BioA inh -1, Mtb hypoxia rep 2, SSB-PriA inh 11, FadD28 FP inh -1, TcdB inh 0, PrP UTR inh 61* and PrP 5UTR single 11.
For C/C(=N\NC(=O)c1ccccc1NC(=O)c1ccc(Cl)cc1)c1ccncc1 the results were FadD28 FP inh 0, TcdB inh 1, PrP UTR inh 76* and PrP 5UTR single 70*.
`Cc1ccc(NC(=O)C2CCN(S(=O)(=O)c3cccs3)CC2)cc1` gave Mtb hypoxia rep 1, SSB-PriA inh -2, FadD28 FP inh 0, TcdB inh 1 and PrP UTR inh -4.
CC[C@]12c3[nH]c4ccccc4c3CCN1C(=O)C(CC(=O)NCCc1ccccn1)C[C@@H]2C(=O)N1CCN(C(=O)c2ccco2)CC1 (stereo partly specified) was read as BioA inh 0, Mtb hypoxia rep 4, SSB-PriA inh 1, FadD28 FP inh -2, TcdB inh 3, PrP UTR inh 67* and PrP 5UTR single -18.
CCCCCn1nc(C(=O)N2CCc3ccccc32)c2ccccc2c1=O was read as BioA inh -1, Mtb hypoxia rep 6, SSB-PriA inh 1, TcdB inh 1 and PrP UTR inh -8.
O=C1NCCCC1C(=O)Nc1cccc(C(F)(F)F)c1 (stereo unspecified) was read as BioA inh -2, SSB-PriA inh -14, FadD28 FP inh -2 and PrP UTR inh 2.
For COc1ccc2nc3c(nc2c1)CCCC3 the results were BioA inh 0, Mtb hypoxia rep 17, SSB-PriA inh -15, FadD28 FP inh -2, TcdB inh 1 and PrP UTR inh -50.
For Cc1nc2ccccc2c(=O)n1/N=C/c1c(O)ccc2oc3c(c12)CCCC3 the results were FadD28 FP inh 0, PrP UTR inh 61* and PrP 5UTR single -2.
`CCOC(=O)c1ccc(NC(=O)Nc2ccon2)cc1` gave Mtb hypoxia rep 2, SSB-PriA inh -1, FadD28 FP inh -5, TcdB inh 1, PrP UTR inh 66* and PrP 5UTR single 79*.
For O=C1NC2C(=CC(O)C(O)C2O)c2cc3c(c(O)c21)OCO3 (stereo unspecified) the results were SSB-PriA inh -23, FadD28 FP inh -1, TcdB inh 1, PrP UTR inh 88* and PrP 5UTR single 95*.
CN(C)c1ccc(/C=N/Nc2cccc(C(=O)O)c2)cc1 was read as BioA inh -2, FadD28 FP inh 1, TcdB inh -2, PrP UTR inh 93* and PrP 5UTR single 92*.
For CCCc1sc(N/N=C/c2ccccn2)nc1-c1ccc(F)cc1 the results were BioA inh -1, FadD28 FP inh -3 and PrP UTR inh 20.
